Assay results as given in PubChem BioAssay (Tox21).
Inconclusive results are not listed. Activity calls are given as the source filed them. Unless noted, calls follow the shape of the dose curve; as a rule, active = well fitted curve in the direction sought with a large enough effect in the repeat runs; inconclusive = weak or mixed curves; inactive = no such curve, though single readings can be large; an effect the other way counts as inactive or inconclusive.

Columns and labels:
[1] = qHTS assay to identify small molecule agonists of the sonic hedgehog signaling (Shh) pathway - cell viability counter screen (AID 1259366); also: nearly all actives have a fitted effect of over 50% in size
Outline: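 CellTiter-Fluor fluorescence read-out, 1 hr at 37C, added after 23hr compound exposure. Cells: 3T3 Gli1-Luc, an NIH/3T3 clone with stably integrated Gli1-Luc reporter, plated 4hr before compound.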

[2] = qHTS assay to identify small molecule antagonists of the sonic hedgehog signaling (Shh) pathway - cell viability counter screen (AID 1259367); also: nearly all actives have a fitted effect of over 55% in size
Outline: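 CellTiter-Fluor signal in conditioned medium-stimulated 3T3 Gli1-Luc cells, 23 hr compound exposure, 37C.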

[3] = qHTS assay to identify small molecule antagonists of the sonic hedgehog signaling (Shh) pathway (AID 1259369; calls by dose curve; also: nearly all actives have a fitted effect of over 45% in size)
Outline: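 NIH/3T3 stable Gli1-Luc clone, 2,000 cells/well, 4hr settle; cpd + conditioned medium 24hr; Luc reagent 30min RT; luminescence.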

[4] = qHTS assay to identify small molecule agonists of the androgen receptor (AR) signaling pathway in the presence of an antagonist - cell viability counter screen (AID 1259379);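 also: MDA-kb2 human breast cancer cells carrying an MMTV luciferase reporter; series mostly up to about 92 µM; nearly all actives have a fitted effect of over 25% in size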
Outline: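 MDA-kb2 viability measured by CellTiter-Fluor fluorescence in the same wells as the luciferase signal; nilutamide 3.0uM final; 15-point compound titration; 16 hr at 37C.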

[5] = qHTS assay to identify small molecule agonists of the estrogen receptor beta (ER-beta) signaling pathway - cell viability counter screen (AID 1259380); also: nearly all actives have a fitted effect of over 30% in size
Outline: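 Measured: luminescence from CellTiter-Glo after 30 min at room temperature, added to wells already read for the LiveBLAzer FRET reporter (2 hr substrate); ER-beta-UAS-bla HEK293T cells had 16 hr compound treatment at 37C, 5% CO2.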

[6] = qHTS assay to identify small molecule antagonists of the estrogen receptor beta (ER-beta) signaling pathway - cell viability counter screen (AID 1259382);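 also: HEK293T cells carrying ER-beta-UAS-bla reporter stimulated with estradiol; series mostly up to about 92 µM; nearly all actives have a fitted effect of over 55% in size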
Outline: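 Readout: luminescence, CellTiter-Glo, same wells as bla assay. System: ER-beta-UAS-bla GripTite HEK293T, 2% charcoal-stripped FBS. Exposure: compounds plus 1nM 17-beta-estradiol, 16 hr, 37C.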

[7] = target: Estrogen receptor beta (Homo sapiens) (UniProt Q92731); test: qHTS assay to identify small molecule agonists of the estrogen receptor beta (ER-beta) signaling pathway (AID 1259377; active = well fitted activation curve with a large enough effect in the signal ratio in the repeat runs, not every such curve was filed as active; the % refers to the signal ratio)
Sequence of Estrogen receptor beta (Homo sapiens) (Q92731 whole entry, looked up): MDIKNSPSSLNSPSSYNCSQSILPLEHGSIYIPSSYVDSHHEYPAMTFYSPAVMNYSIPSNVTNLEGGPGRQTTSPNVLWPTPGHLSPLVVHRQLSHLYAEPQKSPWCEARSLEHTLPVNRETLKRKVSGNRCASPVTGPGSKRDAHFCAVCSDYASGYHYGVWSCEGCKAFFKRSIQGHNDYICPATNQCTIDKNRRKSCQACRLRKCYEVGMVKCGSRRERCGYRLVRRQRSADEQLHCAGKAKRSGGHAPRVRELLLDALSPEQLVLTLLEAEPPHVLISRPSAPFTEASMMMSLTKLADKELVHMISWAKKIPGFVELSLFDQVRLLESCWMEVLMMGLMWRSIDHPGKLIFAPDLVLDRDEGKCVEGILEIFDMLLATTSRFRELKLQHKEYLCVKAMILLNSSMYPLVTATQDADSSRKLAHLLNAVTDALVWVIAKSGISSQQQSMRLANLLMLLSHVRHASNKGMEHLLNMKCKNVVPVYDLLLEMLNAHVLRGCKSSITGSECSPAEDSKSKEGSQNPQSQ
Outline: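 Beta-lactamase reporter readout: fluorescence of LiveBLAzer B/G FRET substrate after 2 h at room temperature, following 16 h compound treatment of ER-beta-UAS-bla HEK293T cells at 37C in 2% charcoal-stripped FBS medium.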

[8] = target: Estrogen receptor beta (Homo sapiens) (UniProt Q92731); test: qHTS assay to identify small molecule antagonists of the estrogen receptor beta (ER-beta) signaling pathway (AID 1259378; active = well fitted inhibition curve with a large enough effect in the signal ratio in the repeat runs, not every such curve was filed as active; the % refers to the signal ratio)
Outline: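 Antagonist mode: compounds added to beta-lactamase reporter HEK293T ER-beta-UAS cells stimulated with E2 (1nM final), 16 hr at 37C. LiveBLAzer B/G FRET substrate, 2 hours room temperature, fluorescence read-out.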

[9] = qHTS assay to identify small molecule agonists of the sonic hedgehog signaling (Shh) pathway (AID 1259368; calls by dose curve;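 also: NIH/3T3-derived 3T3Gli1-Luc cells carrying a stable Gli1-driven firefly luciferase reporter; series mostly up to about 92 µM; nearly all actives have a fitted effect of over 15% in size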)
Outline: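 Hedgehog pathway agonism scored by increased firefly luciferase luminescence in 3T3Gli1-Luc cells treated 24 hr at 37 C; detection used a 30 min room-temperature reagent incubation.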

[10] = target: Androgen receptor (Homo sapiens) (UniProt P10275); test: qHTS assay to identify small molecule agonists of the androgen receptor (AR) signaling pathway in the presence of an antagonist (AID 1259381; calls by dose curve; also: nearly all actives have a fitted effect of over 15% in size)
Sequence of Androgen receptor (Homo sapiens) (P10275 whole entry, looked up): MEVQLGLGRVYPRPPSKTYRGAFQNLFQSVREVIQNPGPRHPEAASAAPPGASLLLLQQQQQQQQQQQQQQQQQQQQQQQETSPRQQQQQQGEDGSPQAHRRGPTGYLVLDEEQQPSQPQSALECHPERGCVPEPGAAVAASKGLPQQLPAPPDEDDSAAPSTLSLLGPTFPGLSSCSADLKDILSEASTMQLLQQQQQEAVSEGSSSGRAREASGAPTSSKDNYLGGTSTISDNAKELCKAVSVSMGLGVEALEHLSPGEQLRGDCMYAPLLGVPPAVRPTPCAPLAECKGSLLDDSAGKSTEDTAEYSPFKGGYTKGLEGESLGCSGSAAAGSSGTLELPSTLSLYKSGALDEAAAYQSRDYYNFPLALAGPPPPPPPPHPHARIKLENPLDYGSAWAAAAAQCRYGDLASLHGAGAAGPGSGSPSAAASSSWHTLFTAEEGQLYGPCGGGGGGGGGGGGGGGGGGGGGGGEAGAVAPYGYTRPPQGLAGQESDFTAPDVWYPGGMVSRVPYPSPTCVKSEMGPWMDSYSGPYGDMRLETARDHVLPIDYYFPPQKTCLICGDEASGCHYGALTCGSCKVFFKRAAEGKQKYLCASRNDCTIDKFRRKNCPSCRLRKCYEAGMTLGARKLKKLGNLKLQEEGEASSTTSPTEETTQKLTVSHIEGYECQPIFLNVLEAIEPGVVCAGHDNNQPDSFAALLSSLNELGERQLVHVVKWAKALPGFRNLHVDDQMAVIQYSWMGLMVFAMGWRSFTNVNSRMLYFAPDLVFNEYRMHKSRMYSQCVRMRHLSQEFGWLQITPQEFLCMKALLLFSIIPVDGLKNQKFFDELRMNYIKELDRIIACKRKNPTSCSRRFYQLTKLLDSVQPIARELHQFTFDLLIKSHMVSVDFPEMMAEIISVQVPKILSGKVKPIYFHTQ
Outline: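 Luminescent ONE-Glo read, 30min at room temperature, follows 16hr compound exposure (15 concentrations) of MDA-kb2 cells at 37C, 0% CO2, with nilutamide added at 3.0uM final.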

Measured: Potency

CC(=O)Nc1ccc(OCCOCCOc2ccc(NC(C)=O)cc2)cc1
inactive: [1] | [2] | [3] | [4] | [5] | [6]

C=CC(=O)OCCOCCOCC
inactive: [1] | [2] | [7] | [8] | [5] | [6]

Clc1ccc2c(c1)Nc1ccccc1S2
inactive: [1] | [2] | [9] | [5] | [10] | [6]

COC(=O)N/N=C/c1c[n+]([O-])c2ccccc2[n+]1[O-]
inactive: [1] | [2] | [3] | [4] | [5] | [6]

CCCc1ncc(C(=O)O)s1
not listed: [9]
inactive: all other assays above

CCCCCCCCCCCCCCBr
not listed: [9] | [10]
inactive: all other assays above

CC(C)(O)c1ccc(C(C)(C)O)cc1
inactive: [1] | [2] | [3] | [4] | [5] | [6]

CC[C@@]1(c2ccccc2)NC(=O)N(C)C1=O
not listed: [9] | [10]
inactive: all other assays above

CCc1ccc(CC)cc1
not listed: [3] | [9] | [10]
inactive: all other assays above

CC(C)(C)NCC(O)COc1cccc2c1CCC(=O)N2 (stereo unspecified)
not listed: [1]
inactive: all other assays above

CCCC(=O)C(CC)Sc1ccoc1C (stereo unspecified)
not listed: [9]
inactive: all other assays above

COC(=O)c1ccc(C(=O)O)cc1
inactive: [1] | [2] | [7] | [8] | [5] | [6]

C=COCCCCO
not listed: [9] | [10]
inactive: all other assays above

O=C1c2ccccc2C(=O)N1CO
not listed: [3] | [9]
inactive: all other assays above

CN(C)c1cc(NC(=O)CNC(C)(C)C)c(O)c2c1C[C@H]1C[C@H]3[C@H](N(C)C)C(=O)C(C(N)=O)=C(O)[C@@]3(O)C(=O)C1=C2O
not listed: [9]
inactive: all other assays above

CC1(C)S[C@@H]2[C@H](NC(=O)Cc3ccccc3)C(=O)N2[C@H]1C(=O)O (tested in a mixture with another compound)
not listed: [9] | [10]
inactive: all other assays above

O=C(O)P(=O)(O)O
inactive: [1] | [2] | [3] | [4] | [5] | [6]

COc1cc(OC)cc(OC)c1
not listed: [1]
inactive: all other assays above

CCN1CCN(C(=O)N[C@@H](C(=O)N[C@@H]2C(=O)N3[C@@H]2SC(C)(C)[C@H]3C(=O)O)c2ccccc2)C(=O)C1=O
not listed: [1] | [5] | [10]
inactive: all other assays above

O=CN1CCCCC1
not listed: [1] | [10]
inactive: all other assays above

O=c1[nH]c(=O)c2cn[nH]c2[nH]1
not listed: [1] | [10]
inactive: all other assays above

Cc1ccc(O)c(C(=O)c2ccccc2)c1
not listed: [1] | [7] | [8]
inactive: all other assays above

CC(C)c1cc(C(C)C)cc(C(C)C)c1
not listed: [1] | [10]
inactive: all other assays above

CCCCCCCCS(=O)(=O)O
inactive: [2] | [9] | [8] | [4] | [5] | [6]

O=C(O)/C=C(\CC(=O)O)C(=O)O
not listed: [1] | [9] | [10]
inactive: all other assays above

C=CCN1CCc2nc(N)sc2CC1
inactive: [2] | [3] | [4] | [5] | [10] | [6]
